Measurements from PubChem BioAssay (Tox21).
Values joined by “and” are separate entries in the source; they are usually repeats but may differ in a detail not shown here. Identical values can stand only once. Inconclusive results are not listed. Active and inactive are the calls of the source. Unless noted, calls follow the shape of the dose curve; as a rule, active = well fitted curve in the direction sought with a large enough effect in the repeat runs; inconclusive = weak or mixed curves; inactive = no such curve, though single readings can be large; an effect the other way counts as inactive or inconclusive.

Assays:
[1] = qHTS assay to identify small molecule antagonists of the glucocorticoid receptor (GR) signaling pathway - cell viability counter screen (AID 720693); also: nearly all actives have a fitted effect of over 55% in size; also: potency is read from the fitted curve at half-maximal effect
[2] = qHTS assay for identifying genotoxic compounds that show differential cytotoxicity against isogenic chicken DT40 cell lines with known DNA damage response pathways - wild type cell line (AID 743012); also: nearly all actives have a fitted effect of over 60% in size; also: potency is read from the fitted curve at half-maximal effect
In short: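 Wild-type DT40 cells (300/well) exposed to compounds for 40 hours at 37 C/5% CO2. Viability read by CellTiter-Glo luminescence after 30 min at room temperature.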

[3] = qHTS assay for identifying genotoxic compounds that show differential cytotoxicity against isogenic chicken DT40 cell lines with known DNA damage response pathways - Rev3 mutant cell line (AID 743014); also: nearly all actives have a fitted effect of over 55% in size; also: potency is read from the fitted curve at half-maximal effect
[4] = qHTS assay for identifying genotoxic compounds that show differential cytotoxicity against isogenic chicken DT40 cell lines with known DNA damage response pathways - Rad54/Ku70 mutant cell line (AID 743015); also: nearly all actives have a fitted effect of over 60% in size; also: potency is read from the fitted curve at half-maximal effect
[5] = qHTS assay to identify small molecule antagonists of the androgen receptor (AR) signaling pathway - cell viability counter screen (AID 743033; also: nearly all actives have a fitted effect of over 45% in size; also: potency is read from the fitted curve at half-maximal effect)
[6] = qHTS assay to identify small molecule antagonists of the androgen receptor (AR) signaling pathway using the MDA cell line - cell viability counter screen (AID 743041; also: nearly all actives have a fitted effect of over 45% in size; also: potency is read from the fitted curve at half-maximal effect)
In short: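 Viability counter screen run alongside the AR antagonist reporter: cells seeded 5 h before compound, R1881 added, 16 h incubation at 37C without CO2, fluorescent CellTiter-Fluor signal quantified.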

[7] = biological target: Androgen receptor (Homo sapiens) (UniProt P10275); experiment: qHTS assay to identify small molecule antagonists of the androgen receptor (AR) signaling pathway (AID 743035; active = well fitted inhibition curve with a large enough effect in the signal ratio in the repeat runs, not every such curve was filed as active; the % refers to the signal ratio; also: potency is read from the fitted curve at half-maximal effect)
In short: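 HEK293 cells stably carrying UAS-beta-lactamase reporter, 2,000/well, given compounds plus R1881 agonist and incubated 16 h at 37C. LiveBLAzer B/G FRET substrate then added for 2 h at room temperature before fluorescence reading.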

[8] = biological target: Androgen receptor (Homo sapiens) (UniProt P10275); experiment: qHTS assay to identify small molecule agonists of the androgen receptor (AR) signaling pathway (AID 743036; active = well fitted activation curve with a large enough effect in the signal ratio in the repeat runs, with a control signal flat, not every such curve was filed as active; the % refers to the signal ratio)
In short: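 Fluorescence from a beta-lactamase FRET substrate served as read-out in AR-UAS-bla GripTite HEK293 cells. Cells were treated with DMSO-dissolved compounds for 16 h at 37C, then with LiveBLAzer B/G substrate for 2 h at room temperature.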

[9] = biological target: Androgen receptor (Homo sapiens) (UniProt P10275); experiment: qHTS assay to identify small molecule agonists of the androgen receptor (AR) signaling pathway using the MDA cell line (AID 743040; also: nearly all actives have a fitted effect of over 20% in size)
In short: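 Luminescence from ONE-Glo, read after 30 min at room temperature, reflects MMTV-driven luciferase in MDA-kb2 cells (AR- and GR-responsive). Treatment lasted 16 h at 37C, 0% CO2.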

[10] = biological target: Androgen receptor (Homo sapiens) (UniProt P10275); experiment: qHTS assay to identify small molecule antagonists of the androgen receptor (AR) signaling pathway using the MDA cell line (AID 743042; also: nearly all actives have a fitted effect of over 55% in size)
In short: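 MDA-kb2 cells (human breast carcinoma, stably carrying an MMTV-luciferase reporter responsive to AR and GR) were plated at 3,000 cells/well and preincubated 5 hr at 37C, then given compound plus R1881 agonist for 16 h. ONE-Glo luminescence was read.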

Measured: Potency

Sequence of Androgen receptor (Homo sapiens) (P10275 whole entry, looked up): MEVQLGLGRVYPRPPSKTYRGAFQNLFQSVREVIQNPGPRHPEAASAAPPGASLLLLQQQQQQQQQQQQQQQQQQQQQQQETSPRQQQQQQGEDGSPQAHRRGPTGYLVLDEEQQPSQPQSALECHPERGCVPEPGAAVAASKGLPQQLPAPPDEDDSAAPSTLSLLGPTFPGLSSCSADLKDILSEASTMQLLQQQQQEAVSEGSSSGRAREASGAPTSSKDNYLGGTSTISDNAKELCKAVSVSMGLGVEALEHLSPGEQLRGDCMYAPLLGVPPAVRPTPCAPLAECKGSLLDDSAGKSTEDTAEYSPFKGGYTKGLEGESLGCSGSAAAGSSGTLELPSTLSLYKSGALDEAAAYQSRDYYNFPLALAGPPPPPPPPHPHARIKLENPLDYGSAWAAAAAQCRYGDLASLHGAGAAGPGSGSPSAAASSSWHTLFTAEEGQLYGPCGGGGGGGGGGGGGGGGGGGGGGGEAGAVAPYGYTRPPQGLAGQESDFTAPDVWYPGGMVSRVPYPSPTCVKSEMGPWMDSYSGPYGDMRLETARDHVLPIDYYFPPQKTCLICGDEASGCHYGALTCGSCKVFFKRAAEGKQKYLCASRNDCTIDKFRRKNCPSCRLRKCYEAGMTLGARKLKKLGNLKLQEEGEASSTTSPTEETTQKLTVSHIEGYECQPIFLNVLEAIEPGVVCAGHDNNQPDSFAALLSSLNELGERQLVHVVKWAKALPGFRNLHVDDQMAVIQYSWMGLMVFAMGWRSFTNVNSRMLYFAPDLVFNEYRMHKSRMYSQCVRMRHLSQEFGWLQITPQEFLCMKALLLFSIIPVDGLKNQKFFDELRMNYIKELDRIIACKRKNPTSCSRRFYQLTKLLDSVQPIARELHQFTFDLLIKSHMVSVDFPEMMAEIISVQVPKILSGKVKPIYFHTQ

COc1cc(OC)nc(Sc2cccc(Cl)c2C(=O)O)n1
inactive: [1] | [2] | [3] | [4] | [5] | [6]

CCOP(=S)(OCC)Oc1cc(-c2ccccc2)on1
inactive: [1] | [5] | [6]
active: [2] 68.6 µM | [3] 61.1 µM | [4] 68.6 µM

CN/C(=N\[N+](=O)[O-])NCC1CCOC1 (stereo not drawn)
inactive: [1] | [2] | [3] | [4] | [5] | [6]

CC(N)=S
inactive: [1] | [2] | [3] | [4] | [5] | [6]

ClC(Br)Br
inactive: [1] | [2] | [3] | [4] | [5] | [6]

CCNc1nc(NC(C)C)nc(OC)n1
inactive: [1] | [2] | [3] | [4] | [5] | [6]

CNNC
inactive: [1] | [2] | [3] | [4] | [5] | [6]

O=C1OC(=O)C2C1C1(Cl)C(Cl)=C(Cl)C2(Cl)C1(Cl)Cl (stereo not drawn)
inactive: [1] | [2] | [3] | [4] | [5] | [6]

COc1cccc2c1cc([N+](=O)[O-])c1c(C(=O)O)cc3c(c12)OCO3
active: [1] 12.3 µM | [2] 0.77 µM | [3] 0.137 µM | [4] 0.193 µM | [5] 12.3 µM | [6] 34.4 µM

CC1(C)C(=O)NC(=O)NC1=O
inactive: [1] | [2] | [3] | [4] | [5] | [6]

COCC(=O)N(c1c(C)cccc1C)N1CCOC1=O
inactive: [1] | [2] | [3] | [4] | [5] | [6]

CCOC(=O)CP(=O)(OCC)OCC
inactive: [1] | [2] | [3] | [4] | [5] | [6]

ClC(Cl)(Cl)C(Cl)(Cl)Cl
inactive: [1] | [2] | [3] | [4] | [5] | [6]

BrCCCCCCBr
inactive: [1] | [2] | [3] | [4] | [5] | [6]

COc1cc(OC)nc(NC(=O)NS(=O)(=O)c2ncccc2OCC(F)(F)F)n1
inactive: [1] | [2] | [3] | [4] | [5] | [6]

CC1CN1P(=O)(N1CC1C)N1CC1C (stereo not drawn)
inactive: [1] | [2] | [3] | [4] | [5] | [6]

CCOP(=S)(Oc1cnc(C(C)(C)C)nc1)OC(C)C (stereo not drawn)
inactive: [1] | [5] | [6]
active: [2] 54.5 µM | [3] 27.3 µM | [4] 48.6 µM

CC1CCC(=O)O1 (stereo not drawn)
inactive: [1] | [2] | [3] | [4] | [5] | [6]

CC(C)COP(=O)(OCC(C)C)OCC(C)C
inactive: [1] | [2] | [3] | [4] | [5] | [6]

CN1C(=S)CN=C(c2ccccc2)c2cc(Cl)ccc21
inactive: [1] | [5]
active: [2] 23.7 µM | [4] 29.8 µM

COc1cc2c(cc1OC)[C@@]13CCN4CC5=CCO[C@H]6CC(=O)N2[C@H]1[C@H]6[C@H]5C[C@H]43
inactive: [1] | [5] | [6]
active: [2] 24.3 µM | [3] 24.3 µM | [4] 26.6 µM and 13.7 µM

O=C1OC(c2ccc(O)c(S(=O)(=O)O)c2)(c2ccc(O)c(S(=O)(=O)O)c2)c2c(Br)c(Br)c(Br)c(Br)c21
inactive: [1] | [2] | [3] | [4] | [5] | [6]

CC(C)CP(=S)(S)CC(C)C
active: [2] 13.7 µM | [3] 13.7 µM | [4] 8.63 µM | [5] 17.4 µM
inactive: [1] | [6]

NC(=O)O
inactive: [1] | [2] | [3] | [4] | [5] | [6]

Cc1ncsc1CCCl
inactive: [1] | [2] | [3] | [4] | [6]

CC(=O)CCc1ccc2c(c1)OCO2
inactive: [1] | [2] | [3] | [4] | [5] | [6]

Nc1cc(Cl)ccc1O
inactive: [1] | [5] | [6]
active: [2] 14.9 µM | [3] 14.9 µM | [4] 9.37 µM

O=[N+]([O-])c1ccc2c3c(cccc13)CC2
inactive: [1] | [2] | [5] | [6]
active: [3] 19.3 µM

O=C(Nc1ccccc1)N(Cc1ccc(Cl)cc1)C1CCCC1
inactive: [1] | [5] | [6]
active: [2] 3.86 µM | [3] 0.611 µM | [4] 1.54 µM

CCS(=O)(=O)C(C)(C)S(=O)(=O)CC
inactive: [1] | [2] | [3] | [4] | [6]

CSc1ccc(C(=O)C(C)(C)N2CCOCC2)cc1
active: [2] 48.6 µM | [3] 68.6 µM | [4] 48.6 µM
inactive: [1] | [5] | [6]

O=S(=O)(O)C(F)(F)C(F)(F)C(F)(F)C(F)(F)C(F)(F)C(F)(F)F
inactive: [1] | [2] | [3] | [4] | [5] | [6]

[O]=[Cd]
inactive: [1] | [2] | [3] | [4] | [5] | [6]

ClCCOCOCCCl
inactive: [1] | [2] | [3] | [4] | [5] | [6]

O=P(O)(Oc1ccccc1)Oc1ccccc1
inactive: [1] | [2] | [3] | [4] | [5] | [6]

CCN(CC)CCOC(=O)C(C)(c1ccccc1)c1ccccc1
inactive: [1] | [5] | [6]
active: [2] 8.41 µM | [3] 11.9 µM | [4] 23.7 µM

CC(C)NCC(O)c1ccc(N)c(C#N)c1 (stereo not drawn)
inactive: [1] | [2] | [3] | [4] | [5] | [6]

O=NN1CCN(N=O)CC1
inactive: [1] | [2] | [3] | [4] | [5] | [6]

COC(C)(C)C
inactive: [1] | [2] | [3] | [4] | [5] | [6]

CCOP(=O)(OCC)OP(=O)(OCC)OCC
not listed: [3]
inactive: all other assays above

CC(=O)C(Cl)Cl
inactive: [1] | [2] | [3] | [4] | [5] | [6]

CCC#N
inactive: [1] | [2] | [3] | [4] | [6]

CNC(=O)Oc1c(C(C)(C)C)cc(C)cc1C(C)(C)C
not listed: [4]
inactive: all other assays above

COc1ccc(C(=O)N2CCCC2=O)cc1
inactive: [1] | [2] | [3] | [4] | [6]
active: [5] 0.0085 µM

CN(N=O)C(N)=O
inactive: [1] | [2] | [3] | [4] | [5] | [6]

NC(=S)C(N)=S
inactive: [1] | [2] | [3] | [4] | [5] | [6]

CC(=O)CC(c1ccc(Cl)cc1)c1c(O)c2ccccc2oc1=O (stereo not drawn)
inactive: [1] | [2] | [3] | [4] | [5] | [6]

CCS(=O)(=O)CCSP(=O)(OC)OC
inactive: [1] | [5] | [6]
active: [2] 61.1 µM | [3] 38.6 µM | [4] 48.6 µM

Fc1ccc(C2(Cn3cncn3)OC2c2ccccc2Cl)cc1 (stereo not drawn)
inactive: [1] | [6]
active: [2] 15.4 µM | [3] 34.4 µM | [4] 27.3 µM

OCCBr
inactive: [1] | [2] | [5] | [6]
active: [3] 19.4 µM

N#CC(O)c1ccccc1 (stereo not drawn)
inactive: [1] | [2] | [3] | [4] | [5] | [6]

O=C1CN=C(c2ccccc2)c2cc([N+](=O)[O-])ccc2N1
inactive: [1] | [3] | [4] | [5] | [6]

Cc1cc(C)c(C(=O)P(=O)(C(=O)c2c(C)cc(C)cc2C)c2ccccc2)c(C)c1
inactive: [1] | [2] | [4] | [5] | [6]

CS(=O)(=O)c1cc(C(F)(F)F)ccc1C(=O)c1cnoc1C1CC1
inactive: [1] | [2] | [4] | [5] | [6]

C1CCC(C2CCCCC2)CC1
active: [3] 54.5 µM | [4] 54.5 µM
inactive: [1] | [5]

COP(N)(=S)Oc1ccccc1C(=O)OC(C)C (stereo not drawn)
not listed: [2]
inactive: all other assays above

Nc1c(Br)cc([N+](=O)[O-])cc1[N+](=O)[O-]
inactive: [1] | [2] | [5] | [9] | [10]

c1cc[c]([Hg][c]2ccccc2)cc1
active: [3] 0.243 µM | [4] 0.193 µM | [7] 43.6 µM
not listed: [2]
inactive: all other assays above

CC1=C(C(=O)Nc2ccccc2)S(=O)(=O)CCO1
inactive: [1] | [5]
active: [3] 15.3 µM | [4] 17.2 µM

N#Cc1ccncc1
inactive: [1] | [3] | [4] | [5] | [6]

CC1=NNC(=O)N(/N=C/c2cccnc2)C1
inactive: [1] | [2] | [4] | [5] | [6]

CNC(=O)N(C)c1nc2ccccc2s1
not listed: [3] | [7] | [8]
inactive: all other assays above

COc1ccc2c(c1OC)CN1CCc3cc4c(cc3C1C2)OCO4 (stereo not drawn)
active: [2] 11.4 µM
not listed: [3] | [4] | [7]
inactive: all other assays above

CN1C[C@@H](NS(=O)(=O)N(C)C)C[C@@H]2c3cccc4c3c(cn4C)C[C@H]21
inactive: [1] | [5] | [6]
active: [2] 21.1 µM

CCCCP(CCCC)CCCC
inactive: [1] | [2] | [4] | [5] | [6]

[As]#[In]
inactive: [1] | [3] | [4] | [5] | [6]
